Assay results as given in PubChem BioAssay (NCATS).
Several values for one entry are separate records, joined by “and”; a condition that tells them apart may be missing. Identical values can stand only once. Inconclusive results are not listed. Where a call stands in place of a potency, no number is given. More than one record can exist for a structure, and the calls need not agree. Activity calls are given as the source filed them. Unless noted, calls follow the shape of the dose curve; as a rule, active = well fitted curve in the direction sought with a large enough effect; inconclusive = small, poorly fitted or top-dose-only effect, or another doubt; inactive = no such curve, though single readings can be large; an effect the other way counts as inactive or inconclusive.

How the values were obtained:
[1] = target: Voltage-gated inwardly rectifying potassium channel KCNH2 (Homo sapiens) (UniProt Q12809); assay: qHTS Assay for Small Molecule Inhibitors of the Human hERG Channel Activity (AID 588834);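 also: lower thallium flux fluorescence means stronger hERG block; nearly all actives have a fitted effect of over 50% in size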; also: potency is read from the fitted curve at half-maximal effect
Chain of Voltage-gated inwardly rectifying potassium channel KCNH2 (Homo sapiens) (Q12809 whole entry, looked up): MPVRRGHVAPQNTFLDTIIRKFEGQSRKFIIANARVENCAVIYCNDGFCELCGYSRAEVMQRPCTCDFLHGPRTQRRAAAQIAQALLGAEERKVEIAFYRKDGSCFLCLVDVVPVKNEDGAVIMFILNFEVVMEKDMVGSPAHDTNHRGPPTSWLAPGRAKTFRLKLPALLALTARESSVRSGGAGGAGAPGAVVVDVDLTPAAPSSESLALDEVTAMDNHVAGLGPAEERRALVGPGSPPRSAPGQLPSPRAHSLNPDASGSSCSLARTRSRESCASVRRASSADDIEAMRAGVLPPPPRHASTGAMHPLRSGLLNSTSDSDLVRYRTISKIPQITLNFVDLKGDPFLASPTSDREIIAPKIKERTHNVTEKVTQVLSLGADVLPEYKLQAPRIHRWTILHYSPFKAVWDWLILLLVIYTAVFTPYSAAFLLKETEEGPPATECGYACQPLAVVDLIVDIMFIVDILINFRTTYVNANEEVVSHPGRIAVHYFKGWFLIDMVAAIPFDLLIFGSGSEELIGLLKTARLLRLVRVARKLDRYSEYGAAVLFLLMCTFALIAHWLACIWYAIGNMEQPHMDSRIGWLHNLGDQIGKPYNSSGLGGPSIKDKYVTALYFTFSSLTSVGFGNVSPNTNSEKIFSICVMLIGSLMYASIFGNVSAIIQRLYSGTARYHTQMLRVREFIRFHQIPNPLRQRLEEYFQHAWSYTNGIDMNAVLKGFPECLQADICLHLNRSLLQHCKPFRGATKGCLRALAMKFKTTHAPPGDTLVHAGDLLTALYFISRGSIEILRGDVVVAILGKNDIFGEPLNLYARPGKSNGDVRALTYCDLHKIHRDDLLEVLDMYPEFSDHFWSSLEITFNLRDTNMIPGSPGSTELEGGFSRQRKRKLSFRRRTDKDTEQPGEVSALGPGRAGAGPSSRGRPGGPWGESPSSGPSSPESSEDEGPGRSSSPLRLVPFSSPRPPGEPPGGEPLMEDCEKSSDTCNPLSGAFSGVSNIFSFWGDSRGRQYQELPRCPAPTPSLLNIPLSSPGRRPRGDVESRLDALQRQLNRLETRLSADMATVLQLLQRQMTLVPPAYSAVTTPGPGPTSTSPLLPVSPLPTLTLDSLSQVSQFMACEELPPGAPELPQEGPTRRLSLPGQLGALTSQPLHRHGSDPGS
Summary of the method: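 U2OS cells transduced with hERG via BacMam (MOI ~100), plated 2000/well, loaded with FluxOR thallium dye, compound ~10 min, then stimulation buffer; fluorescence decrease read kinetically; AC50 from Hill fits.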

[2] = target: Luciferin 4-monooxygenase (Photinus pyralis) (UniProt P08659); assay: Biochemical firefly luciferase enzyme assay for NPC (AID 624030); also: nearly all actives have a fitted effect of over 70% in size; also: potency is read from the fitted curve at half-maximal effect
Chain of Luciferin 4-monooxygenase (Photinus pyralis) (P08659 whole entry, looked up): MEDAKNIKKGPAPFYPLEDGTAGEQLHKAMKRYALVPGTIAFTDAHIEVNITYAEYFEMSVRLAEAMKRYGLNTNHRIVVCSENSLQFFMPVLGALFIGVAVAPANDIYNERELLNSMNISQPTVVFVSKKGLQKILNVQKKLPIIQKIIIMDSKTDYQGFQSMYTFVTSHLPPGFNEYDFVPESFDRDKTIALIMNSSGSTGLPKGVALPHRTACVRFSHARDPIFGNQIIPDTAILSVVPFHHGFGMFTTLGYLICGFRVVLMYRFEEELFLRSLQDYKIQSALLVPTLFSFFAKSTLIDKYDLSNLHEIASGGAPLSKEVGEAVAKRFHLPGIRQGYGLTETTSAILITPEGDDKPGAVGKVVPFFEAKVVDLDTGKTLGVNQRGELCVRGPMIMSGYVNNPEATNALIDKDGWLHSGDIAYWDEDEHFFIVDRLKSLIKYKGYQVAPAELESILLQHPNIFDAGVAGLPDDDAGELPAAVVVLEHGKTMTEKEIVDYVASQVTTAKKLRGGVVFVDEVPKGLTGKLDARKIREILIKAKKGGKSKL
Summary of the method: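 Purified P. pyralis luciferase at 10 nM in 50 mM Tris Acetate (final), luminescence read within 5 minutes of enzyme addition to compounds. Activity normalised to PTC124 versus DMSO; concentration-response curves classed by r2, magnitude and activity.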

[3] = S16 Schwann cell viability assay (CellTiter-Glo assay) (AID 624031);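 also: cellular ATP luminescence as a viability measure; series mostly up to about 58 µM; nearly all actives have a fitted effect of over 70% in size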
Summary of the method: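 Native S16 rat Schwann cells, 500-750 cells/well in DMEM with 10% FBS, dosed with compound after overnight culture and incubated 24h at 37 degree Celsius/5% CO2. Viability by CellTiter-Glo luminescence; % activity normalized to no-cell wells and DMSO-treated cells.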

[4] = S16 Schwann cell PMP22 intronic element firefly luciferase assay (AID 624032); also: series mostly up to about 58 µM; nearly all actives have a fitted effect of over 30% in size
Summary of the method: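 Rat S16 Schwann cells stably carrying firefly luciferase driven by a PMP22 intronic element, in 10% FBS, treated 24 h at 37 C. ONE-Glo luminescence normalized to PTC124 control and DMSO (0%); curves classed by r2, magnitude and activity.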

[5] = target: Glutaminase kidney isoform, mitochondrial (Homo sapiens) (UniProt O94925); assay: qHTS for Inhibitors of Glutaminase (GLS): LOPAC Validation (AID 624146); also: nearly all actives have a fitted effect of over 60% in size; also: potency is read from the fitted curve at half-maximal effect
Chain of Glutaminase kidney isoform, mitochondrial (Homo sapiens) (O94925 whole entry, looked up, canonical isoform): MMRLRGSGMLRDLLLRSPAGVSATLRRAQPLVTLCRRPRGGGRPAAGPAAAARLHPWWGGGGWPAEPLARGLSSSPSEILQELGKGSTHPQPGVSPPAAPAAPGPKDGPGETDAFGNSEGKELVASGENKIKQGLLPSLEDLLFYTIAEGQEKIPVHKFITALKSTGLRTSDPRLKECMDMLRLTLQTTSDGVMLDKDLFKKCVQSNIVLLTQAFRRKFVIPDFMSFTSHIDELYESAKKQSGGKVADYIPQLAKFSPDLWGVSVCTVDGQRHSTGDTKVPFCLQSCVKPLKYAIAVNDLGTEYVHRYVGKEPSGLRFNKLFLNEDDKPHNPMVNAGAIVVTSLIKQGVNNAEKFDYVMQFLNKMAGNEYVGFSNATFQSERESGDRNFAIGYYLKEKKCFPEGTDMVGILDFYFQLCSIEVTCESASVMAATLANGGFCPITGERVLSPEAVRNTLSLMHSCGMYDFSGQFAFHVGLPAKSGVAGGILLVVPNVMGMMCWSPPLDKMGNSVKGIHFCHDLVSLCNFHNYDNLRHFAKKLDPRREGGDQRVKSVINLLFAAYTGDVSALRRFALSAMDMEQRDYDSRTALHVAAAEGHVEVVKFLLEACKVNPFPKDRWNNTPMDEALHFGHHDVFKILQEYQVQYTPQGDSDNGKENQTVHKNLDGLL
Summary of the method: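 Glutamate formation by hKGA was monitored fluorometrically using coupled glutamate oxidase, HRP and Amplex Red. Substrate was added as 1 mM L-glutamine solution; incubation was 30 min at RT after an initial read.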

[6] = qHTS of Trypanosoma Brucei Inhibitors: LOPAC Validation (AID 624147)
Summary of the method: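 Luminescent Kinase-Glo Plus end-point after 45 min room-temperature reaction of T. brucei pyruvate kinase started with 130 uM ADP (final). Buffer TEA 50 mM pH 7.2 with KCl, MgCl2, BSA, Tween-20; titration-based qHTS with fitted concentration-effect curves.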

[7] = target: Glucagon-like peptide 1 receptor (Homo sapiens) (UniProt P43220); assay: qHTS of GLP-1 Receptor Agonists: LOPAC Validation (AID 624148);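 also: higher luminescence signal means agonism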
Chain of Glucagon-like peptide 1 receptor (Homo sapiens) (P43220 whole entry, looked up): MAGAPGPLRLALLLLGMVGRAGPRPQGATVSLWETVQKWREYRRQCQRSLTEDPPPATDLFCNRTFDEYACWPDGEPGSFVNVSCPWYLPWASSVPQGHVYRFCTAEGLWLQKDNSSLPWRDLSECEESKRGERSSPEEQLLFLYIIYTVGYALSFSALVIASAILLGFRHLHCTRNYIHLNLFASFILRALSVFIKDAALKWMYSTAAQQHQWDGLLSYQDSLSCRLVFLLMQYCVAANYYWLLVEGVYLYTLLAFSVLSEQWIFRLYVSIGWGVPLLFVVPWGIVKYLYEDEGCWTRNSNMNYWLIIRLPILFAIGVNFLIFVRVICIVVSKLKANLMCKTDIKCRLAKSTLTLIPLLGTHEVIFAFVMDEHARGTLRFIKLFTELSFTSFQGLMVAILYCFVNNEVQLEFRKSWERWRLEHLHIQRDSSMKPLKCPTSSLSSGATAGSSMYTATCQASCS
Summary of the method: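 HEK293 cells stably co-expressing GLP-1R and a cAMP-responsive luciferase reporter, plated 12 hours before compound, then incubated 4-6 hr at 37 deg C. Luminescence read 12 min after detection reagent.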

[8] = HTS Assay for Allosteric Antagonists of the Human D2 Dopamine Receptor: Hit Validation in HTRF (AID 624455);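 also: stable D1 dopamine receptor cell line scored for blocking the D1 response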
Summary of the method: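 Hit validation in cells stably expressing the D1 dopamine receptor, run in HTRF format. Compounds were tested for their ability to inhibit the D1-mediated response.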

[9] = target: Retinoic acid receptor RXR-alpha (Homo sapiens) (UniProt P19793); assay: qHTS assay for small molecule antagonists of retinoid X receptor alpha signaling (AID 588546; active = well fitted inhibition curve with a large enough effect in the signal ratio, with a control signal flat, not every such curve was filed as active; the % refers to the signal ratio;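 also: cells stimulated with 9-cis-retinoic acid as agonist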); settings: HEK293T RXRa-UAS-bla, beta-lactamase ratio, antagonist mode
Chain of Retinoic acid receptor RXR-alpha (Homo sapiens) (P19793 whole entry, looked up): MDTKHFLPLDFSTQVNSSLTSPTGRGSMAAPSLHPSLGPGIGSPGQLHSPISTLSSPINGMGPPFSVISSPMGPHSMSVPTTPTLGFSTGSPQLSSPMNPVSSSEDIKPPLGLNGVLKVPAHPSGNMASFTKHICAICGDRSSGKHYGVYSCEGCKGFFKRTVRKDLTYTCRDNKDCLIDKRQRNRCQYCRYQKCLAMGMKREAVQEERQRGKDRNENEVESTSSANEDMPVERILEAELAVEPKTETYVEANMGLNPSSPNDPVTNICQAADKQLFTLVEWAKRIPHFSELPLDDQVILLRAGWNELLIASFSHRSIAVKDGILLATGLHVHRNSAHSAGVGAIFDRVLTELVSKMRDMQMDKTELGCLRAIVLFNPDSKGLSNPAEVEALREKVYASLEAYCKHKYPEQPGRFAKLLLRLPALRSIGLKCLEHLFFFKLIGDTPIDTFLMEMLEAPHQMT
Summary of the method: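 Beta-lactamase reporter inhibition, read as CCF4 fluorescence ratio (ex 405, em 460/530 nm) after 2 h at RT. HEK293T UAS-bla cells, 2500/well, were stimulated with 9-cis-RA at 500 or 100 nM final alongside test compound for 18 h at 37 C.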

[10] = qHTS assay for small molecule activators of the p53 signaling pathway (AID 651743; active = well fitted activation curve with a large enough effect in the signal ratio, not every such curve was filed as active; the % refers to the signal ratio; also: series mostly up to about 92 µM); settings: HCT-116 p53RE-bla, beta-lactamase FRET ratio, 16 h; activation: stronger effect = higher value
Summary of the method: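 p53RE-bla HCT-116 cells carrying a beta-lactamase reporter under p53 response elements were exposed to compounds for 16 hours at 37 C. Reporter activity read as fluorescence after 2 hours at room temperature with LiveBLAzer B/G FRET substrate.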

[11] = target: Thyroid hormone receptor beta (Homo sapiens) (UniProt P10828); assay: qHTS assay for small molecule antagonists of thyroid hormone receptor beta signaling (AID 588547; active = well fitted inhibition curve with a large enough effect in the signal ratio, with a control signal flat, not every such curve was filed as active; the % refers to the signal ratio;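 also: cells stimulated with 0.4 nM T3 agonist during compound exposure; series mostly up to about 77 µM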); settings: TR-UAS-bla HEK293, beta-lactamase ratio, antagonist mode, 18 h
Chain of Thyroid hormone receptor beta (Homo sapiens) (P10828 whole entry, looked up): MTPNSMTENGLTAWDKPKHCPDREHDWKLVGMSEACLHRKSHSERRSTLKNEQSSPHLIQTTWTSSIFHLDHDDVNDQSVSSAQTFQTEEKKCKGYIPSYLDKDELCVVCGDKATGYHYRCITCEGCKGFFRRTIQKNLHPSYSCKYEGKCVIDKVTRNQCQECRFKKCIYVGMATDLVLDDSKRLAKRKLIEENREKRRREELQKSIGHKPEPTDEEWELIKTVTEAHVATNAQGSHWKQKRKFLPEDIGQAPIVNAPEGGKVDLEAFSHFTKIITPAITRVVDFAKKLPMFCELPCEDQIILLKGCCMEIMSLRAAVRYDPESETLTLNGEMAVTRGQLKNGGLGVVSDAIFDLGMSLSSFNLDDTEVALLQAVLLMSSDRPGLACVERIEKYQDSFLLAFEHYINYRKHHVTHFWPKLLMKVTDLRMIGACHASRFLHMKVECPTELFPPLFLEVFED
Summary of the method: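 TR-UAS-bla GripTite HEK293 cells in 2% charcoal/dextran FBS medium; compounds 0.59 nM to 92 uM with T3 at 0.4nM final, 18 h at 37 C. Beta-lactamase read by CCF4 fluorescence (460/530 nm); Hill fits gave IC50 and efficacy.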

[12] = qHTS assay for small molecule agonists of the antioxidant response element (ARE) signaling pathway (AID 651741; active = well fitted activation curve with a large enough effect in the signal ratio; the % refers to the signal ratio; also: potency is read from the fitted curve at half-maximal effect)
Summary of the method: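 CellSensor ARE-bla HepG2 cells (2,000/well) carrying ARE-driven beta-lactamase, exposed 16 h at 37 C. LiveBLAzer B/G FRET substrate added for 2 h at room temperature; fluorescence intensity read.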

[13] = qHTS of Nrf2 Activators: LOPAC Validation (AID 624149)
Summary of the method: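 AREc32_Fluc cells, 1000/well in OPTI-MEM with 5% FBS, grown overnight, then exposed to compounds for 24 hr at 37 deg C, 5% CO2. ARE-driven firefly luciferase read by Steady-Glo luminescence after 30 min at RT.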

Question: Which Potency [1] does the source give for CCCCc1ccc(C(=O)O)nc1 here?
Answer: inactive

Question: What about the Potency [2] of the same compound?
Answer: inactive

Question: And the Potency [3]?
Answer: inactive

Question: What about the Potency [4] of the same compound?
Answer: inactive

Question: What about the Potency [5] of the same compound?
Answer: inactive

Question: What about the outcome [6] of the same compound?
Answer: inactive

Question: What about the outcome [7] of the same compound?
Answer: inactive

Question: What about the Potency [8] of the same compound?
Answer: inactive

Question: For CCCCCCCCc1ccc(O)cc1, which max response [9] is on record?
Answer: -17.2% (inactive)

Question: What about the Potency [1] of the same compound?
Answer: inactive

Question: What about the activation [10] of the same compound?
Answer: 0.0262% (inactive) and -2.23% (inactive)

Question: With Brc1ccccc1-c1ccccc1 as the compound, how does the Potency [1] read?
Answer: 28.2 µM (active)

Question: With C[N+](C)(C)CC(=O)O as the compound, how does the Potency [1] read?
Answer: inactive

Question: What about the Potency [2] of the same compound?
Answer: inactive

Question: Which results are given for O=S(=O)(O)C(F)(F)C(F)(F)C(F)(F)C(F)(F)F?
Answer: activity change % (negative = inhibition) [11]: -13.9% (inactive); Potency [2]: inactive; Potency [12]: 30.6 µM (active) and inactive; activation [10]: -0.542% (inactive) and -4.63% (inactive)

Question: With NC1CC1c1ccccc1 (stereo not drawn) as the compound, how does the Potency [1] read?
Answer: inactive

Question: What about the Potency [5] of the same compound?
Answer: inactive

Question: And the outcome [6]?
Answer: inactive

Question: Which activity change % (negative = inhibition) [11] does the source give for O=[N+]([O-])c1c2ccccc2cc2ccccc12 here?
Answer: 0.364% (inactive)

Question: And the Potency [1]?
Answer: inactive

Question: What about the Potency [2] of the same compound?
Answer: inactive

Question: And the Potency [12]?
Answer: 53.1 µM (active)

Question: And the activation [10]?
Answer: 4.5% (inactive)

Question: With CN1C2CCC1CC(OC(=O)c1cc(Cl)cc(Cl)c1)C2 (stereo not drawn) as the compound, how does the Potency [1] read?
Answer: 3.55 µM (active)

Question: What about the Potency [2] of the same compound?
Answer: inactive

Question: What about the Potency [5] of the same compound?
Answer: inactive

Question: And the outcome [6]?
Answer: inactive

Question: What about the outcome [7] of the same compound?
Answer: inactive

Question: What about the Potency [8] of the same compound?
Answer: inactive

Question: Which activity change % (negative = inhibition) [11] does the source give for Nc1ccc(N=Nc2ccccc2)cc1 here?
Answer: -2.63% (inactive)

Question: And the Potency [2]?
Answer: 5.26 µM (active)

Question: What about the Potency [12] of the same compound?
Answer: 27.3 µM (active)

Question: What about the activation [10] of the same compound?
Answer: -2.42% (inactive)

Question: For CCCN(CCC)C1CCc2ccc(O)cc2C1 (stereo not drawn), which Potency [1] is on record?
Answer: 2.24 µM (active)

Question: What about the Potency [5] of the same compound?
Answer: inactive

Question: And the outcome [6]?
Answer: inactive

Question: For CC[C@@H]1C(=O)OC[C@@H]1Cc1cncn1C, which Potency [1] is on record?
Answer: inactive

Question: Which Potency [1] does the source give for O=C(O)[C@@H]1CCN1 here?
Answer: inactive

Question: What about the Potency [5] of the same compound?
Answer: inactive

Question: What about the outcome [6] of the same compound?
Answer: inactive

Question: And the outcome [7]?
Answer: inactive

Question: What about the outcome [13] of the same compound?
Answer: inactive

Question: And the Potency [8]?
Answer: inactive

Question: Which Potency [1] does the source give for O=C1C(I)=CC(=C(c2cc(I)c(O)c(I)c2)c2ccccc2C(=O)O)C=C1I here?
Answer: inactive

Question: Which results are given for NC(=O)CN1CC(O)CC1=O (stereo not drawn)?
Answer: Potency [1]: inactive; Potency [2]: inactive; Potency [3]: inactive; Potency [4]: inactive; Potency [5]: inactive; outcome [6]: inactive; Potency [8]: inactive

Question: What does the source list for O=[N+]([O-])c1ccc([As](=O)(O)O)cc1?
Answer: Potency [1]: inactive; Potency [2]: inactive; Potency [3]: inactive; Potency [4]: inactive

Question: With CN[C@@H]1C[C@@H](c2ccc(Cl)c(Cl)c2)c2ccccc21 as the compound, how does the Potency [1] read?
Answer: 12.6 µM (active)

Question: And the Potency [2]?
Answer: inactive

Question: What about the outcome [6] of the same compound?
Answer: inactive

Question: What about the Potency [8] of the same compound?
Answer: inactive

Question: What does the source list for COC(=O)c1cncn1C(C)c1ccccc1 (stereo not drawn)?
Answer: Potency [1]: inactive; Potency [2]: inactive; Potency [3]: inactive; Potency [4]: inactive

Question: For CS(=N)(=O)CC[C@H](N)C(=O)O (stereo partly drawn), which Potency [1] is on record?
Answer: inactive

Question: And the Potency [5]?
Answer: inactive

Question: And the outcome [6]?
Answer: inactive

Question: What does the source list for Oc1ccc2c3c1O[C@H]1c4[nH]c5c(c4C[C@@]4(O)[C@@H](C2)N(CC2CC2)CC[C@]314)C[C@@]1(O)[C@H]2Cc3ccc(O)c4c3[C@@]1(CCN2CC1CC1)[C@H]5O4?
Answer: Potency [1]: inactive; Potency [5]: 12.6 µM (active); outcome [6]: inactive; outcome [7]: inactive; Potency [8]: inactive

Question: For CC(C)NC(C)Cc1ccc(I)cc1 (stereo not drawn), which Potency [1] is on record?
Answer: 8.91 µM (active)

Question: And the Potency [2]?
Answer: inactive

Question: And the Potency [3]?
Answer: inactive

Question: What about the Potency [4] of the same compound?
Answer: inactive

Question: What about the Potency [5] of the same compound?
Answer: inactive

Question: What about the outcome [6] of the same compound?
Answer: inactive

Question: And the Potency [8]?
Answer: inactive

Question: For Clc1cnc(Oc2ccc(Oc3ncc(Cl)cc3Cl)cc2)c(Cl)c1, which max response [9] is on record?
Answer: -16.8% (inactive)

Question: And the Potency [1]?
Answer: inactive

Question: And the Potency [5]?
Answer: inactive

Question: And the outcome [6]?
Answer: inactive

Question: And the outcome [13]?
Answer: inactive

Question: And the Potency [8]?
Answer: inactive

Question: And the activation [10]?
Answer: -0.174% (inactive)

Question: What does the source list for CC[N+]1(CCOC(=O)C(O)(c2ccccc2)c2ccccc2)CCCCC1?
Answer: Potency [1]: inactive; Potency [2]: inactive; Potency [3]: inactive

Question: Which results are given for CCCN1CCC[C@H](c2cccc(O)c2)C1?
Answer: Potency [1]: inactive; Potency [2]: inactive; Potency [3]: inactive; Potency [4]: inactive; Potency [5]: inactive; outcome [6]: inactive; outcome [7]: inactive

Question: For CC(C)(c1ccc(O)cc1)c1ccc(O)cc1, which activity change % (negative = inhibition) [11] is on record?
Answer: -3.91% (inactive)

Question: And the Potency [1]?
Answer: inactive

Question: What about the Potency [12] of the same compound?
Answer: 42.2 µM (active) and 47.3 µM (active) and 30.6 µM (active)

Question: For C[C@]12CCC(=O)C(O)=C1CC[C@@H]1[C@H]3CCC(=O)[C@@]3(C)CC[C@@H]12, which Potency [1] is on record?
Answer: inactive

Question: What about the Potency [2] of the same compound?
Answer: inactive

Question: With CN[C@@H](C)[C@H](O)c1ccccc1 as the compound, how does the Potency [1] read?
Answer: inactive

Question: For C[C@]12N[C@H](Cc3ccccc31)c1ccccc12, which Potency [1] is on record?
Answer: inactive

Question: What about the Potency [2] of the same compound?
Answer: inactive

Question: And the Potency [5]?
Answer: inactive

Question: And the outcome [6]?
Answer: inactive

Question: What about the Potency [8] of the same compound?
Answer: inactive

Question: With Cc1nccc2c1[nH]c1ccccc12 as the compound, how does the Potency [1] read?
Answer: inactive

Question: What about the Potency [5] of the same compound?
Answer: inactive

Question: And the outcome [6]?
Answer: inactive

Question: What about the outcome [7] of the same compound?
Answer: inactive

Question: What about the Potency [8] of the same compound?
Answer: inactive

Question: With NCCc1c[nH]c2ccccc12 as the compound, how does the Potency [1] read?
Answer: inactive

Question: And the Potency [5]?
Answer: inactive

Question: What about the outcome [6] of the same compound?
Answer: inactive

Question: And the outcome [13]?
Answer: inactive

Question: Which Potency [1] does the source give for C[C@@H](N)Cc1cnc[nH]1 here?
Answer: inactive

Question: What about the Potency [5] of the same compound?
Answer: inactive

Question: What about the outcome [6] of the same compound?
Answer: inactive

Question: And the outcome [7]?
Answer: inactive

Question: What about the Potency [8] of the same compound?
Answer: inactive
